The text below walks through data of PubChem BioAssay AID2158 (National Center for Advancing Translational Sciences (NCATS), 2009).

Records with an inconclusive call do not appear. Unmarked numbers belong to inactive results. The source made the active and inactive calls. Calls come from the whole dose curve; as a rule, active = well fitted inhibition curve with a large enough effect; inconclusive = small, poorly fitted or top-dose-only effect; inactive = no such curve, though single readings can be large or run the other way.
Potency is the fitted concentration of half-maximal effect.

In the experiment the target is Cruzipain (Trypanosoma cruzi) (UniProt P25779). Kind of experiment: Confirmation qHTS Assay for Inhibitors of Cruzain.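 For activity change, negative = inhibition: plate controls were uninhibited enzyme control for no effect and buffer wells lacking enzyme for full effect.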 Note: nearly all actives have a fitted effect of over 40% in size. The note with it: purified cruzain, Z-FR-AMC fluorescence, 0.01% Triton. The gist of the method: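 Reaction progress from the 60 s rise in AMC fluorescence (ex 360, em 450 nm) after adding 2 uM Z-FR-AMC. Before this, 1.5 nM cruzain sat 15 min at room temperature with compound in pH 5.5 acetate buffer with 5 mM DTT and 0.01% Triton X-100.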
Chain of Cruzipain (Trypanosoma cruzi) (P25779 123-467 limits assumed): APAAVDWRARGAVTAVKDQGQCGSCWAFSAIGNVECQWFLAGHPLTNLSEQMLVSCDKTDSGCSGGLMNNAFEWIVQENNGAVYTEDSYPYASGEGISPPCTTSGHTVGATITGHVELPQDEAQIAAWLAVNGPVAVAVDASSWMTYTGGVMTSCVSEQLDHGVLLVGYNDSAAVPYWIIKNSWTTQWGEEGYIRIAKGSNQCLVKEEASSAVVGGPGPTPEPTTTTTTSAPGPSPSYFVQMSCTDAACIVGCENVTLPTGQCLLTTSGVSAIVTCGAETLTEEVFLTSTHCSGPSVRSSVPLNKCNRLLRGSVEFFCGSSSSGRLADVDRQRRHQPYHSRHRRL
Background: In qHTS, concentration-response curves come from the screen itself.
For `CC(C)(C)OC(=O)Cc1nnc(-c2cc3ccccc3[nH]2)o1`, the activity change, negative = inhibition was 0.423%.

Regarding `CNC(=O)c1ccc2nc(-c3cccc(C)c3)c(-c3cccc(C)c3)nc2c1`, the activity change, negative = inhibition is -24.1%.

Consider `CCNC(=O)c1ccc2nc(-c3ccccc3)c(-c3ccccc3)nc2c1`, for which the activity change, negative = inhibition is -14.3%.

For `CCSc1nnc(NC(=O)/C=C/c2ccc3c(c2)OCO3)s1`, the activity change, negative = inhibition is -48.4%.

In the case of `N#CN1CCC(NS(=O)(=O)c2cccc(C(F)(F)F)c2)CC1`, the activity change, negative = inhibition was 0.31%.

For the molecule `CCc1ccc(OCCCCn2c(CCNC(=O)C3CCCCC3)nc3ccccc32)cc1`, the Potency was 1.58 µM (active).

`COc1cccc(-c2nn3c(-c4cc(C)[nH]n4)nnc3s2)c1`: the activity change, negative = inhibition is -5.64%.

On to `CC(C)C[C@H](N)c1nnc(S(=O)(=O)Cc2ccc(F)cc2)o1`, for which the activity change, negative = inhibition is -25.7%.

Turning to `CCCCC(O)C(=O)Nc1cc(C(F)(F)F)ccc1Cl` (stereo unspecified), the activity change, negative = inhibition was -16.9%.

As for `Cc1ccc(CN(Cc2cc3cc4c(cc3[nH]c2=O)OCCO4)Cc2nnnn2Cc2ccco2)cc1`, the activity change, negative = inhibition is -25.4%.

Take `N#Cc1c(-c2ccccc2)cc(-c2ccco2)c(C#N)c1N`: the activity change, negative = inhibition was -11%.

As for `CCN(CCO)c1nc(SC)nc2c1sc1nc(-c3ccco3)c3c(c12)CCC3`, the Potency was 17.8 µM (active).

As for `Cn1nc(-c2ccc(Cl)cc2)nc2c(=O)n(C)c(=O)nc1-2`, the Potency was 0.891 µM (active).

Consider `CCCCNc1nc(C#N)nc(Nc2ccccc2)n1`, for which the Potency is 0.891 µM (active).

In the case of `Clc1ccccc1-c1nn2c(-c3cc(-c4ccccc4)n[nH]3)nnc2s1`, the activity change, negative = inhibition was -2.56%.

As to `C=CCNC(=O)c1ccc2nc(-c3ccco3)c(-c3ccco3)nc2c1`, the Potency is 15.8 µM (active).
